Measured values: PubChem BioAssay (EPA / NIEHS)
Inconclusive results are not listed. Activity calls are given as the source filed them. How the source made its calls, unless noted: active means hit-call score of the fitted dose curve at least 0.9, where 1 is the maximum; inactive means score below 0.9.

Tests used:
[1] = BSK_BT_PBMCCytotoxicity: PBMC Cytotoxicity Assessment in the BioMAP Diversity Plus: BT Assay (AID 2284225); settings: primary human B cells with PBMC;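 further: PBMC viability measured by Alamar Blue dye reduction fluorescence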
Outline: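 Viability by Alamar Blue reduction (6 h, ex/em 546/580 nm) after 90 h culture of SEB/TSST-1-activated PBMC (20 ng/mL each) given compound 1 h before activation. DMSO served as baseline for curve fitting.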

[2] = read-out: Secreted IgG (sIgG), gene 3500; assay: BSK_BT_sIgG: BioMAP Diversity Plus: BT Assay for Secreted IgG (sIgG) Biomarker Activity (AID 2284226); settings: primary human B cells with PBMC
Outline: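 ELISA quantitation of secreted IgG from human B cells co-cultured with PBMC, sampled 24 h post-dosing. Values fitted relative to DMSO vehicle as baseline, positive fitting direction.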

[3] = read-out: Interleukin 6 (IL6), IL6 (gene 3569); assay: BSK_BT_xIL6: BioMAP Diversity Plus: BT Assay for Interleukin 6 (IL6) Biomarker Activity (AID 2284228); settings: primary human B cells with PBMC
Outline: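 Human B cell/PBMC co-culture; secreted IL-6 quantified by Luminex xMAP 24 h after chemical dosing, fitted relative to DMSO. Parallel PBMC viability by Alamar Blue after 1 h pretreatment, 20 ng/mL SEB and TSST-1, 90 h incubation.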

[4] = read-out: Vascular cell adhesion molecule 1 (VCAM1), VCAM1 (gene 7412); assay: BSK_MyoF_VCAM1: BioMAP Diversity Plus: MyoF Assay for Vascular cell adhesion molecule 1 (VCAM1) Biomarker Activity (AID 2284231); settings: primary human lung fibroblasts
Outline: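 Primary human lung fibroblasts (BioMAP MyoF system) dosed with chemical, VCAM-1 measured by ELISA 24 hours later. Fitted in the positive direction against DMSO; parallel SRB staining assessed cytotoxicity.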

[5] = CCTE_Shafer_MEA_dev_correlation_coefficient_mean: CCTE's Neural Network Formation Assay for Mean Correlation Coefficient, Shafer Lab (AID 2284093);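 on AC50: well mean pairwise spike train correlation integrated as AUC over recording days 5 to 12; potency fitted for loss of correlation relative to DMSO vehicle wells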
Outline: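 Rat cortical cultures, 1.5 x 10^5 cells/well, dosed from day 0 for 12 days. Spontaneous spikes recorded DIV 5/7/9/12; electrode-pair correlation coefficients averaged, AUC taken. Fit in loss direction vs DMSO.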

[6] = IUF_NPC1b_proliferation_BrdU_72hr: Leibniz Research Institute for Environmental Medicine (IUF) 72-hour Neural Progenitor Cell Bromodeoxyuridine (BrdU) Proliferation Assay (NPC1b) (AID 2284207)
Outline: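 Human fetal cortex-derived (GW 16-19) neural progenitor spheres, 0.25-0.35 mm, one per well in EGF/FGF proliferation medium, exposed to compound for 72 h at 37C, pH 7.2-7.6. BrdU incorporation over the final 16 h read by luminescence ELISA, relative to DMSO.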

[7] = IUF_NPC1a_proliferation_area_72hr: Leibniz Research Institute for Environmental Medicine (IUF) 72-hour Neural Progenitor Cell Proliferation Area Assay (NPC1a) (AID 2284208)
Outline: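 Single 0.25–0.35 mm human fetal neural progenitor spheres in proliferation medium with EGF and FGF, exposed 72 h from plating without renewal at 37C, pH 7.2-7.6. Sphere area growth measured by automated phase-contrast imaging, relative to DMSO.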

[8] = IUF_NPC1_viability_72hr: Viability Assessment at 72 hours in the Leibniz Research Institute for Environmental Medicine (IUF) Neural Progenitor Cell Proliferation Assay (NPC1) (AID 2284209)
Outline: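 Viability was measured by resazurin-to-resorufin fluorescence (alamar blue) after 72 h of continuous exposure without compound renewal. Each well held one hNPC sphere (gestational week 16-19 fetal cortex, 0.25-0.35 mm) cultured in EGF/FGF proliferation medium at 37C and pH 7.2-7.6.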

[9] = CCTE_Mundy_HCI_Cortical_Synap_Neur_Matur_NeuriteSpotCountPerNeuriteLength: CCTE's Synaptogenesis and Neurite Maturation Assay in rat cortical cells for Neurite Spot Count per Neurite Length, Mundy Lab (AID 2284210)
Outline: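 Synaptophysin spots per unit neurite length, measured by automated imaging of MAP2/synaptophysin/Hoechst-stained neurons. Cultures from rat cortex received chemical at DIV 7 with media change through DIV 12; glial growth arrested by AraC at DIV 5; DMSO baseline.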

[10] = CCTE_Mundy_HCI_Cortical_Synap_Neur_Matur_BPCount: CCTE's Synaptogenesis and Neurite Maturation Assay in rat cortical cells for Branch Point Count, Mundy Lab (AID 2284211)
Outline: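 HCI read-out of branch points from MAP2/synaptophysin/Hoechst immunofluorescence; rat cortical cultures, AraC DIV 5, dosing DIV 7, fixed DIV 12; fit in positive direction vs DMSO baseline.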

[11] = CCTE_Mundy_HCI_Cortical_NOG_NeuriteCount: CCTE's Neurite Outgrowth Assay in rat cortical cells for Neurite Count, Mundy Lab (AID 2284212);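 further: cells fixed about two days after chemical exposure began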
Outline: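 Rat cortical primary cells; compound added 2 h post-plating, 1/10 dilution of working solution. Anti-betaIII-tubulin/AF488 ICC; ArrayScan neurite count vs DMSO.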

[12] = CCTE_Mundy_HCI_Cortical_NOG_NeuriteLength: CCTE's Neurite Outgrowth Assay in rat cortical cells for Neurite Length, Mundy Lab (AID 2284213)
Outline: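 First, rat primary cortical cells were plated and, 2 h later, given test chemical as a 1/10 dilution. Finally, βIII-tubulin immunostaining enabled automated imaging of neurite length.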

[13] = CCTE_Mundy_HCI_Cortical_Synap_Neur_Matur_NeuriteLength: CCTE's Synaptogenesis and Neurite Maturation Assay in rat cortical cells for Neurite Length, Mundy Lab (AID 2284214)
Outline: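 Neurite length quantified by automated high-content imaging of MAP2, synaptophysin and Hoechst staining. Rat cortical cells received chemical from DIV 7 to DIV 12 […], glial growth arrested by AraC at DIV 5; DMSO baseline.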

[14] = CCTE_Mundy_HCI_Cortical_Synap_Neur_Matur_NeuriteSpotCountPerNeuron: CCTE's Synaptogenesis and Neurite Maturation Assay in rat cortical cells for Neurite Spot Count per Neuron Count, Mundy Lab (AID 2284215)
Outline: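 Rat primary cortical cultures given AraC at DIV 5, dosed from DIV 7 to DIV 12 with media change. Fixed, stained for MAP2, synaptophysin and Hoechst; neurite-associated synaptophysin puncta per neuron quantified by high-content imaging versus DMSO.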

[15] = CCTE_Mundy_HCI_Cortical_Synap_Neur_Matur_SynapseCount: CCTE's Synaptogenesis and Neurite Maturation Assay in rat cortical cells for Synapse Count, Mundy Lab (AID 2284218)
Outline: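 High-content imaging of synaptophysin puncta per MAP2-positive neuron (Hoechst nuclei) in rat cortical cells exposed DIV 7–12 after glial arrest with AraC at DIV 5; decrease relative to DMSO scored.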

[16] = CCTE_Mundy_HCI_Cortical_Synap_Neur_Matur_NeuriteCount: CCTE's Synaptogenesis and Neurite Maturation Assay in rat cortical cells for Neurite Count, Mundy Lab (AID 2284222);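 further: exposure from day 7 to day 12 in vitro with readout at day 12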
Outline: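 Primary rat cortical cells were plated, treated with AraC at DIV 5, then exposed to chemicals from DIV 7 through DIV 12. After fixation and immunostaining for MAP2 and synaptophysin, imaging quantified neurites, with DMSO as the negative control.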

[17] = CCTE_Mundy_HCI_Cortical_Synap_Neur_Matur_CellBodySpotCount: CCTE's Synaptogenesis and Neurite Maturation Assay in rat cortical cells for Cell Body Spot Count, Mundy Lab (AID 2284223)
Outline: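 Primary rat cortical cultures, AraC added at DIV 5; dosed DIV 7 through DIV 12 […]. Fixed, stained for MAP2 and synaptophysin with Hoechst; cell body-associated synaptophysin puncta per neuron counted by high-content imaging, loss vs DMSO.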

[18] = CCTE_Mundy_HCI_hNP1_Pro_ResponderAvgInten: CCTE's Proliferation Assay in human neuroprogenitor cells, Mundy Lab (AID 2284224; active means hit-call score of the fitted dose curve at least 0.9, where 1 is the maximum;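 further: human neural progenitor cells hNP1 derived from WA09 embryonic stem cells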)
Outline: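 Proliferation was scored as BrdU labelling intensity in human neural progenitors derived from WA09 embryonic cells, measured 26.25 hours after chemical dosing. Activity was fitted relative to DMSO.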

Measured: AC50

O=C=NC1CCC(CC2CCC(N=C=O)CC2)CC1 (centres undefined)
active: [2] 31 µM
inactive: [1] | [3] | [4]

N#Cc1ccc(CC(=NNC(=O)Nc2ccc(OC(F)(F)F)cc2)c2cccc(C(F)(F)F)c2)cc1
active: [5] 2.8 µM | [2] 9.95 µM
inactive: [6] | [7] | [8] | [9] | [10] | [11] | [12] | [13] | [14] | [15] | [16] | [17] | [18] | [1] | [3] | [4]

CCCCCCCCCCCCCCCCCC(=O)OCC(CC)CCCC (centres undefined)
inactive: [1] | [2] | [3] | [4]

CCCCC(CC)COCCC#N (centres undefined)
inactive: [1] | [2] | [3] | [4]

CC1COc2ccccc2N1C(=O)C(Cl)Cl (centres undefined)
active: [1] 12.4 µM | [2] 20 µM | [4] 20 µM
inactive: [3]

Cc1ccc(O)c(C(C)(C)C)c1
active: [4] 34.4 µM
inactive: [1] | [2] | [3]

Nc1cc([N+](=O)[O-])ccc1Cl
inactive: [1] | [2] | [3] | [4]

O=C1OC2(c3cc(Br)c(O)c(Br)c3Oc3c2cc(Br)c(O)c3Br)c2c(Cl)c(Cl)c(Cl)c(Cl)c21
active: [3] 8.52 µM | [4] 5.03 µM
inactive: [1] | [2]

CCCCCCCCC=O
inactive: [1] | [2] | [3] | [4]

Cc1ccc2n[nH]nc2c1
inactive: [1] | [2] | [3] | [4]

CC(=O)Nc1ccccc1O
inactive: [1] | [2] | [3] | [4]

O=C(O)C[C@H](O)C[C@H](O)/C=C/c1c(C2CC2)nc2ccccc2c1-c1ccc(F)cc1
active: [2] 0.122 µM
inactive: [1] | [3] | [4]

c1ccc2sc(SN(C3CCCCC3)C3CCCCC3)nc2c1
inactive: [1] | [2] | [3] | [4]

CCCCC(CC)COC(=O)/C=C\C(=O)OCC(CC)CCCC (centres undefined)
active: [1] 36.1 µM | [2] 7.47 µM | [3] 11.2 µM
inactive: [4]

CC(C)(COC(=O)c1ccccc1)COC(=O)c1ccccc1
inactive: [1] | [3] | [4]
active: [2] 29.9 µM

CC1CCC(C(C)CS)CC1S (centres undefined)
inactive: [1] | [2] | [3]
active: [4] 8.17 µM

O=C(O)c1cn(-c2ccc(F)cc2)c2cc(N3CCNCC3)c(F)cc2c1=O
inactive: [1] | [2] | [3] | [4]

CCc1c(C)cc(N)c(CC)c1N
inactive: [1] | [2] | [3] | [4]

C#C[C@]1(O)CC[C@H]2[C@@H]3CCC4=Cc5oncc5C[C@]4(C)[C@H]3CC[C@@]21C
active: [2] 14.3 µM | [4] 20 µM
inactive: [1] | [3]

COC(=O)c1ccc(C)cc1
inactive: [1] | [2] | [3] | [4]

C=C(C)C(=O)O[C@H]1C[C@@H]2CC[C@@]1(C)C2(C)C
active: [4] 33.6 µM
inactive: [1] | [2] | [3]

CCCCC/C=C/C=C/C=O
active: [1] 20 µM | [2] 29 µM | [3] 27.4 µM | [4] 34.9 µM

CC(C)c1ccc(C(C)C)cc1
inactive: [1] | [2] | [3] | [4]

CN(CCOc1ccc(CC2SC(=O)NC2=O)cc1)c1ccccn1 (centres undefined)
active: [4] 3.97 µM
inactive: [1] | [2] | [3]

CC(C)Oc1ccccc1O
inactive: [1] | [2] | [3] | [4]

CCCCCCCCCC=O
active: [2] 20 µM
inactive: [1] | [3] | [4]

O=P(c1ccccc1)(c1ccccc1)c1ccccc1
inactive: [1] | [2] | [3] | [4]

C=C[Si](OCC)(OCC)OCC
inactive: [1] | [2] | [3] | [4]

CC(=O)O[C@]1(C(C)=O)CC[C@H]2[C@@H]3C[C@H](C)C4=CC(=O)CC[C@]4(C)[C@H]3CC[C@@]21C
active: [2] 14.4 µM
inactive: [1] | [3] | [4]

BrC1CCC(Br)C(Br)CCC(Br)C(Br)CCC1Br (centres undefined)
inactive: [3] | [4]
active: [1] 32.4 µM | [2] 9.16 µM

CCn1c2ccccc2c2cc(N)ccc21
active: [2] 15.4 µM | [3] 11.6 µM
inactive: [1] | [4]

CNC[C@H](O)c1cccc(O)c1
inactive: [1] | [2] | [3] | [4]

CC(=O)/C=C/C1=C(C)CCCC1(C)C
inactive: [1] | [2] | [3] | [4]

CN(C)C(=N)N=C(N)N
active: [10] 18.1 µM | [13] 18.1 µM
inactive: [5] | [6] | [7] | [8] | [9] | [11] | [12] | [14] | [15] | [16] | [17]
